Measurements taken from PubChem BioAssay.
Activity calls are given as the source filed them.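 The calls were made as follows: active = viability loss from added drug above about 55%, and viability with drug at most 40%, in both replicates (limit read from the data, passing the limit was not always enough); inconclusive = both conditions met in only one replicate; inactive = neither replicate meets both conditions.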

test: reversal of MRP1-mediated doxorubicin resistance, pilot screen, H69AR cells, doxorubicin co-treatment (AID 601); details: H69AR cells + 2 uM doxorubicin, CellTiter-Glo, 72 h; at 10 µM; stronger effect = higher value

Q: Which differential viability (reversal) does the source give for `COc1ccc(Cl)cc1C(=O)NCCc1ccc(S(=O)(=O)NC(=O)NC2CCCCC2)cc1` here?
A: -9.18% (inactive)

Q: Which differential viability (reversal) does the source give for `Clc1ccc(C2=Nn3c(nnc3-c3n[nH]c4c3CCC4)SC2)cc1Cl` here?
A: -12.1% (inactive)

Q: For `C(=C\c1ccccc1)/CSc1nnc(-c2ccccn2)n1Cc1ccco1`, which differential viability (reversal) is on record?
A: -46.8% (inactive)

Q: Which differential viability (reversal) does the source give for `CC(C)Cn1c2c(c(O)c(C(=O)Nc3ncccc3O)c1=O)CCCC2` here?
A: -10.7% (inactive)

Q: Which differential viability (reversal) does the source give for `Oc1ccc(/C=C/c2cc(O)cc(O)c2)cc1` here?
A: -11.7% (inactive)

Q: For `N#Cc1ccccc1Cn1c(=O)n(Cc2ccc(C(=O)NCc3ccco3)cc2)c(=O)c2ccccc21`, which differential viability (reversal) is on record?
A: -8.33% (inactive)

Q: For `CO[C@H]1C[C@@H]2CC[C@@H](C)[C@@](O)(O2)C(=O)C(=O)N2CCCC[C@H]2C(=O)O[C@H]([C@H](C)C[C@@H]2CC[C@@H](O)[C@H](OC)C2)CC(=O)[C@H](C)C=C(C)[C@@H](O)[C@@H](OC)C(=O)[C@H](C)C[C@H](C)C=CC=CC=C1C`, which differential viability (reversal) is on record?
A: 1.46% (inactive)

Q: Which differential viability (reversal) does the source give for `COc1ccc(-n2cc(-c3ccccc3)c3c(N4CCN(CCO)CC4)ncnc32)cc1` here?
A: 10.5% (inactive)

Q: For `O=C(O)c1cc(O)c2c(c1)C(=O)c1cccc(O)c1C2=O`, which differential viability (reversal) is on record?
A: -14.5% (inactive)

Q: With `C(=C\c1ccccc1)/CN1CCN(C(c2ccccc2)c2ccccc2)CC1` as the compound, how does the differential viability (reversal) read?
A: -2.73% (inactive)

Q: With `Oc1cccc(Nc2nc(NCC3CCCO3)c3ccccc3n2)c1` (stereo not given) as the compound, how does the differential viability (reversal) read?
A: -19.3% (inactive)

Q: Which differential viability (reversal) does the source give for `Clc1ccc(OCc2nnc(SCCN3CCCCC3)n2Cc2ccco2)cc1` here?
A: -4.72% (inactive)

Q: Which differential viability (reversal) does the source give for `CCC(=O)Oc1ccc(/C(CC)=C(\CC)c2ccc(OC(=O)CC)cc2)cc1` here?
A: -40.5% (inactive)

Q: Which differential viability (reversal) does the source give for `O=S(=O)(c1cccc2cnccc12)N1CCCNCC1` here?
A: 1.83% (inactive)

Q: Which differential viability (reversal) does the source give for `O=C(Nc1ccc2nn(-c3ccccc3)nc2c1)c1ccc(Br)o1` here?
A: -0.29% (inactive)

Q: With `CCc1oc2ccccc2c1C(=O)c1cc(Br)c(O)c(Br)c1` as the compound, how does the differential viability (reversal) read?
A: -23.2% (inactive)

Q: Which differential viability (reversal) does the source give for `O=C(Nc1ccc2oc(Cc3ccc(Cl)cc3)nc2c1)c1cccnc1` here?
A: -41.5% (inactive)

Q: For `CC(=O)Nc1ccccc1OCC(=O)c1cc(C)n(Cc2cccs2)c1C`, which differential viability (reversal) is on record?
A: -4.4% (inactive)

Q: With `O=C(CCCN1CCC(O)(c2ccc(Cl)cc2)CC1)c1ccc(F)cc1` as the compound, how does the differential viability (reversal) read?
A: 3.11% (inactive)

Q: Which differential viability (reversal) does the source give for `COC(=O)c1ccccc1NC(=O)Cn1c(-c2nonc2N)nc2ccccc21` here?
A: -10.4% (inactive)

Q: For `CCCCC[C@H](O)/C=C/[C@H]1C=CC(=O)[C@@H]1C/C=C\CCCC(=O)O`, which differential viability (reversal) is on record?
A: 9.76% (inactive)

Q: For `Cc1ccc(-c2cc(C(F)F)nc(NCC3CCCO3)n2)cc1` (stereo not given), which differential viability (reversal) is on record?
A: 6.21% (inactive)

Q: With `CCc1nnc(NC(=O)c2ccc(S(=O)(=O)N(CC(C)C)CC(C)C)cc2)o1` as the compound, how does the differential viability (reversal) read?
A: -28.4% (inactive)

Q: For `COc1ccc(Br)cc1-c1noc(-c2ccccc2)n1`, which differential viability (reversal) is on record?
A: -0.585% (inactive)

Q: With `Fc1ccc(C(c2ccc(F)cc2)N2CCN(C/C=C/c3ccccc3)CC2)cc1` as the compound, how does the differential viability (reversal) read?
A: -5.65% (inactive)

same assay, conditions: H69AR cells + 2 uM doxorubicin, CellTiter-Glo, 72 h; measured here: viability with 2 uM doxorubicin; at 10 µM; stronger effect = lower value

Q: For `Cc1cccn2c(=O)c3cc(C(=O)NC4CCCC4)c(=N)n(C4CCCC4)c3nc12`, which viability is on record?
A: 12.1%

Q: For `Cc1ccc(Cl)cc1N1CCN(C(=O)c2cn(C)c(=O)c3c2c2ccccc2n3C)CC1`, which viability is on record?
A: 31.8%

Q: With `Cc1cc(C)c2ccc(N)nc2c1O` as the compound, how does the viability read?
A: 28.9%

Q: For `CCC(=O)Oc1ccc(C(CC)C(CC)c2ccc(OC(=O)CC)cc2)cc1` (stereo not given), which viability is on record?
A: 102%

Q: Which viability does the source give for `Cc1ccc2[nH]c3c(c2c1)CN(C(=O)CN1CCN(c2cccc(C)c2C)CC1)CC3` here?
A: 37.6%

Q: With `CN1CCN(C2=Nc3cc(Cl)ccc3Nc3ccccc32)CC1` as the compound, how does the viability read?
A: 51%

Q: With `COc1ccccc1NC(=O)c1oc2ccccc2c1NC(=O)c1cc(OC)c(OC)c(OC)c1` as the compound, how does the viability read?
A: 35.3%

Q: For `CCOC(=O)c1cc(-c2ccc(Cl)s2)nc2c1c(C)nn2C`, which viability is on record?
A: 62%

Q: With `O=C(O)c1ccc2c3c(ncnc13)-c1ccccc1C2=O` as the compound, how does the viability read?
A: 99.8%

Q: For `COc1cc2nc(N3CCN(C(=O)c4ccco4)CC3)nc(N)c2cc1OC`, which viability is on record?
A: 28.9%

Q: Which viability does the source give for `Cc1nnc(NCc2n[nH]c(=O)c3ccccc23)c2ccccc12` here?
A: 81.9%

Q: For `CCN(CC)S(=O)(=O)c1ccc2[nH]cc(C(=O)NCCC3=CCCCC3)c(=O)c2c1`, which viability is on record?
A: 44.3%

Q: With `CCCCn1c(SCc2ccc(Cl)cc2)nc2c1c(=O)[nH]c(=O)n2C` as the compound, how does the viability read?
A: 70.7%

Q: With `O=C(CNCCC1=CCCCC1)Nc1ccccc1N1CCCCC1` as the compound, how does the viability read?
A: 66.9%

Q: For `COc1cc2c(C#N)c(N3CCN(c4ccccc4OC)CC3)nc(N)c2c(N)n1`, which viability is on record?
A: 63.3%

Q: With `COc1ccc(Cl)cc1C(=O)NCCc1ccc(S(=O)(=O)NC(=O)NC2CCCCC2)cc1` as the compound, how does the viability read?
A: 103%

Q: With `Clc1ccc(C2=Nn3c(nnc3-c3n[nH]c4c3CCC4)SC2)cc1Cl` as the compound, how does the viability read?
A: 21.1%

Q: Which viability does the source give for `C(=C\c1ccccc1)/CSc1nnc(-c2ccccn2)n1Cc1ccco1` here?
A: 68.2%

Q: Which viability does the source give for `CC(C)Cn1c2c(c(O)c(C(=O)Nc3ncccc3O)c1=O)CCCC2` here?
A: 63.1%

Q: With `Oc1ccc(/C=C/c2cc(O)cc(O)c2)cc1` as the compound, how does the viability read?
A: 88.6%

Q: With `N#Cc1ccccc1Cn1c(=O)n(Cc2ccc(C(=O)NCc3ccco3)cc2)c(=O)c2ccccc21` as the compound, how does the viability read?
A: 19.4%

Q: With `CO[C@H]1C[C@@H]2CC[C@@H](C)[C@@](O)(O2)C(=O)C(=O)N2CCCC[C@H]2C(=O)O[C@H]([C@H](C)C[C@@H]2CC[C@@H](O)[C@H](OC)C2)CC(=O)[C@H](C)C=C(C)[C@@H](O)[C@@H](OC)C(=O)[C@H](C)C[C@H](C)C=CC=CC=C1C` as the compound, how does the viability read?
A: 65.7%

Q: Which viability does the source give for `COc1ccc(-n2cc(-c3ccccc3)c3c(N4CCN(CCO)CC4)ncnc32)cc1` here?
A: 45.7%

Q: Which viability does the source give for `O=C(O)c1cc(O)c2c(c1)C(=O)c1cccc(O)c1C2=O` here?
A: 91.4%

Q: Which viability does the source give for `C(=C\c1ccccc1)/CN1CCN(C(c2ccccc2)c2ccccc2)CC1` here?
A: 73.7%

Q: Which viability does the source give for `Oc1cccc(Nc2nc(NCC3CCCO3)c3ccccc3n2)c1` (stereo not given) here?
A: 41.4%

Q: With `Clc1ccc(OCc2nnc(SCCN3CCCCC3)n2Cc2ccco2)cc1` as the compound, how does the viability read?
A: 43.3%

Q: For `CCC(=O)Oc1ccc(/C(CC)=C(\CC)c2ccc(OC(=O)CC)cc2)cc1`, which viability is on record?
A: 49.2%

Q: For `O=S(=O)(c1cccc2cnccc12)N1CCCNCC1`, which viability is on record?
A: 95.5%

Q: With `O=C(Nc1ccc2nn(-c3ccccc3)nc2c1)c1ccc(Br)o1` as the compound, how does the viability read?
A: 9.78%

Q: With `CCc1oc2ccccc2c1C(=O)c1cc(Br)c(O)c(Br)c1` as the compound, how does the viability read?
A: 102%

Q: With `O=C(Nc1ccc2oc(Cc3ccc(Cl)cc3)nc2c1)c1cccnc1` as the compound, how does the viability read?
A: 79.4%

Q: Which viability does the source give for `CC(=O)Nc1ccccc1OCC(=O)c1cc(C)n(Cc2cccs2)c1C` here?
A: 90.2%

Q: With `O=C(CCCN1CCC(O)(c2ccc(Cl)cc2)CC1)c1ccc(F)cc1` as the compound, how does the viability read?
A: 80.9%

Q: With `COC(=O)c1ccccc1NC(=O)Cn1c(-c2nonc2N)nc2ccccc21` as the compound, how does the viability read?
A: 26.1%

Q: For `CCCCC[C@H](O)/C=C/[C@H]1C=CC(=O)[C@@H]1C/C=C\CCCC(=O)O`, which viability is on record?
A: 57.6%

Q: Which viability does the source give for `Cc1ccc(-c2cc(C(F)F)nc(NCC3CCCO3)n2)cc1` (stereo not given) here?
A: 94.2%

Q: With `CCc1nnc(NC(=O)c2ccc(S(=O)(=O)N(CC(C)C)CC(C)C)cc2)o1` as the compound, how does the viability read?
A: 61.4%

Q: With `COc1ccc(Br)cc1-c1noc(-c2ccccc2)n1` as the compound, how does the viability read?
A: 79.1%

Q: For `Fc1ccc(C(c2ccc(F)cc2)N2CCN(C/C=C/c3ccccc3)CC2)cc1`, which viability is on record?
A: 82.3%
